APE1 inh: qHTS Assay for Inhibitors of the Human Apurinic/apyrimidinic Endonuclease 1 (APE1); recombinant APE1, TAMRA/BHQ-2 abasic DNA cleavage fluorescence; Potency, µM (highest dose often 65.8 µM), usual class: inhibitors; 350,000 compounds, 0.35% hits; further: nearly all actives have a fitted effect of over 55% in size
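Readout is kinetic fluorescence (ex 525, em 598 nm) from cleavage of 50 nM TAMRA/BHQ-2 THF abasic duplex by 0.75 nM APE1, compound added 15 min beforehand at RT.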
TDP1 block: qHTS Assay for Inhibitors of Tyrosyl-DNA Phosphodiesterase (TDP1) | recombinant TDP1, AlphaScreen DNA substrate cleavage | Potency, µM (top dose mostly 130 µM), most hits filed as inhibitors | 350,000 compounds, 0.28% hits; further: nearly all actives have a fitted effect of over 40% in size
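Enzyme-compound mixtures sat 15 min at room temperature, followed by a 5 min reaction with 15 nM final substrate and 10 min with AlphaScreen beads. Recombinant human Tdp1 was used at 1 nM final.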
BLM inh: qHTS Assay for Inhibitors of Bloom's syndrome helicase (BLM); recombinant BLM DNA unwinding, fluorescence dequenching; Potency, µM (series often up to 56.1 µM), most hits filed as inhibitors; 350,000 compounds, 0.2% hits; further: nearly all actives have a fitted effect of over 35% in size
RECQ1 inh: qHTS Assay for Inhibitors of RecQ-Like Dna Helicase 1 (RECQ1) | ATP-dependent DNA helicase Q1 (Homo sapiens), P46063 | RECQ1 DNA unwinding, red fluorescence kinetic read | Potency, µM (series often up to 57.3 µM), most hits filed as inhibitors | 240,000 compounds, 0.54% hits; further: nearly all actives have a fitted effect of over 30% in size
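RECQ1T1 50 nM; forked duplex (20 bp + 30-nt ss tails) 200 nM, ATP 2 mM final; pH 8.0, 2 mM MgCl2, 2.5 ug/ml poly(dI-dC); 15 min compound preincubation; discontinuous kinetic read over 2 h at RT.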
FEN1 inh: qHTS Assay for the Inhibitors of Human Flap endonuclease 1 (FEN1); AID 588795, 2011; Potency, µM (top dose mostly 114 µM), actives largely listed as inhibitors; P39748; 390,000 compounds, 0.35% hits; Recombinant FEN1 flap cleavage, fluorescence, 15 min; further: nearly all actives have a fitted effect of over 65% in size
Target sequence (P39748 whole entry, looked up): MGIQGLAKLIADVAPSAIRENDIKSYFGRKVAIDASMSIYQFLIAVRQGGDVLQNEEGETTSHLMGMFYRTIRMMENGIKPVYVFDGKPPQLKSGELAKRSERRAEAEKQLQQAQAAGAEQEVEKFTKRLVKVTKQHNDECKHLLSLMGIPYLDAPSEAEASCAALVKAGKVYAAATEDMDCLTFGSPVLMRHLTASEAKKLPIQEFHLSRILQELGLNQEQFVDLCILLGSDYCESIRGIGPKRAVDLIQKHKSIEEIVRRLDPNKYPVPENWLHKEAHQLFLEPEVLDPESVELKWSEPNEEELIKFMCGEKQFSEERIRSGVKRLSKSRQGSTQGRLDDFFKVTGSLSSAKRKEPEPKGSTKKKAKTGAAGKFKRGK
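Read-out was taken twice, immediately and after 15 min, following addition of 50 nM substrate to 10 nM FEN1 that had sat with test compound for 15 min at room temperature. Curves came from a four-parameter Hill model.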
A number is an active result; n = inactive; u = inconclusive; x = no result shown; ! = repeats disagree; [ ] = remark or other dose. An excerpt weighted towards active compounds, which were near 0.92% of everything screened. The call rests on the fitted dose curve; in most records, active means well fitted curve in the direction sought with a large enough effect; inconclusive means small, poorly fitted or top-dose-only effect, or another doubt; inactive means no such curve, though single readings can be large; an effect the other way counts as inactive or inconclusive.

SMILES	APE1 inh	TDP1 block	BLM inh	RECQ1 inh	FEN1 inh
CCn1cc(S(=O)(=O)c2ccc(Cl)cc2)c(=O)c2cc(F)c(N3CCOCC3)cc21	x	n	n	x	n
CN(C)c1ccc(C=c2c3ccccc3n3c2cc(-c2ccc(Cl)cc2)[n+]3C)cc1	x	x	x	x	22µM
O=C(N[C@@H]1C/C=C\C[C@@H](CC(=O)N(CCO)Cc2ccccc2)C(=O)NCCOC1=O)OCC1c2ccccc2-c2ccccc21	23.8µM	n	x	x	n
CNC1=C(Cl)C(=O)c2ccncc2C1=O	u	n	17.8µM	n	x
CC1=NN(c2ccccc2)C(=O)C1C=Nc1ccccc1O (configuration not stated)	n	n	n	n	n
N/C(=N\OC(=O)CCCc1ccccc1)c1ccccc1	n	56µM	n	x	n
O=C(Nc1cccnc1)c1cnn2c1NC(=C1CC1)C=C2C(F)F	n	x	x	x	x
COc1ccc(C=O)cc1COc1ccc(NC(C)=O)cc1	x	n	x	x	x
Cc1ccc(NCc2ccc(O)c3ncccc23)cc1	n	n	n	n	n
CCCn1c(N)c(C(=O)CSc2nc3ncc(Cl)cc3[nH]2)c(=O)n(C)c1=O	u	28µM	x	x	n
Nn1c(SCC(=O)NCC2CCCO2)nnc1-c1ccc(OC(F)F)cc1 (configuration not stated)	n	89.1µM	x	x	n
Cn1c(SCC(=O)NCc2ccco2)nc2ccccc2c1=O	n	n	n	n	n
COc1ccc(Cn2c3nc4ccccc4nc3c3c(=O)n(Cc4ccco4)c(C)nc32)cc1	u	32µM	u	3.5µM	x
CCN(CC)c1ccc(C=C2C(=O)OC3(CCCCC3)OC2=O)cc1	n	n	n	32µM	u
CC(C)C[C@H](NC(=O)[C@@H]1CCCN1C(=O)[C@H](CO)NC(=O)[C@H](Cc1ccccc1)NC(=O)CNC(=O)[C@@H]1CCCN1C(=O)[C@@H]1CCCN1C(=O)[C@@H](N)CCCN=C(N)N)C(=O)O	0.501µM	n	n	n	x
[C-]#[N+][C@H](O[C@@H]1O[C@H](CO)[C@@H](O)[C@H](O)[C@H]1O)c1ccccc1	x	x	x	x	n
COC(=O)c1ccc2c(c1)C(C)(C)C(/C=C/c1ccccc1O)=[N+]2C	u	n	n	n	50.1µM
O=C(N/N=C/c1ccc2c(c1)OCO2)c1ccc(COCC(F)(F)C(F)F)cc1	n	56.2µM	n	x	n
Cc1ccccc1C(=O)NC1(C(F)(F)F)N=C(c2ccccc2)N(Cc2ccccc2)C1=O (configuration not stated)	x	n	n	x	n
COC(=O)C1CCN(c2csc3ccc(Cl)cc3c2=O)CC1	x	n	n	x	n
C(=C\c1nc2ccccc2nc1/C=C/c1ccc2c(c1)OCO2)/c1ccc2c(c1)OCO2	x	x	x	x	n
CCC1(O)CC2CN(CCc3c([nH]c4ccccc34)[C@@](C(=O)OC)(c3cc4c(cc3OC)N(C)C3[C@]45CCN4CC=C[C@@](CC)([C@@H](OC(C)=O)[C@]3(O)C(=O)OC)[C@H]45)C2)C1 (some centres not stated)	n	n	x	14µM	x
CC1(C)CC(=O)C(N=Nc2cc(C(F)(F)F)ccc2Cl)=C(O)C1	n	n	n	n	n
Cc1ccccc1C(=O)Nc1ccccc1C(=O)N1CCC(C)CC1	n	x	n	x	89.1µM
COC(=O)c1c(NC(=O)CCCOc2ccc(C)cc2)sc2c1C(C(=O)OC)CC2 (configuration not stated)	x	n[12.3 µM]	n	x	79µM
SMILES	APE1 inh	TDP1 block	BLM inh	RECQ1 inh	FEN1 inh
COc1cc2nc(N(C)C)nc(NC3CCN(C)CC3)c2cc1OC	x	x	x	x	28µM
COc1cc(/C=C2/C(=O)c3cccc([N+](=O)[O-])c3C2=O)c(Br)cc1O	u	n	n	25.1µM	u
c1ccc(C(O[C@H]2CCCN(CCc3ccc4c(c3)OCO4)C2)c2ccccc2)cc1	n	x	x	x	x
CN1CCCC1CCNc1ccc2c(=O)c3ccccc3oc2c1 (configuration not stated)	n	x	n	x	u
C#CCn1cnc2c(cnn2-c2ccc(F)cc2)c1=O	x	n	n	x	n
COC(=O)c1cc(NS(=O)(=O)c2ccc3c(c2)OCCO3)ccc1Cl	x	n	n	x	n
Cn1c(C=O)c(C#Cc2ccccc2)c2ccccc21	n	20µM	x	x	n
c1ccc(CNCc2nnc(-c3cc4ccccc4[nH]3)s2)cc1	x	n	x	x	x

Screening results from PubChem BioAssay.
